Source: PubChem BioAssay AID1159580 (chemical genetic matrix, 2015)
Where “and” joins values, the source holds several entries; their conditions need not be identical. Equal values may be shown once. About 2,000 (36%) of roughly 5,500 compounds were called active. Roughly 18% stayed inconclusive and do not appear here. Cut-off read from the data, not from the text of the source: active = normalized growth mostly below about 0.91 (no sharp cut-off); inconclusive = no clear call, values can overlap the other calls; inactive = mostly above about 0.92. Some of the results follow.

Experiment: chemical genetic growth profiling, strain panel (AID 1159580);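 note: tested at 20 µM; growth read once vehicle control cultures reached saturation at 30 °C; 1 = growth at the plate median or of vehicle wells; lower values mean less growth of the strain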
Settings: S. cerevisiae deletion strains, growth OD
[1] = locus YAL013W, strain DEP1, hits give low values
[2] = locus YAL040C, strain CLN3, hits give low values
[3] = locus YCL061C, strain MRC1 (second series), hits give low values
[4] = locus YDR363W, strain ESC2, hits give low values
[5] = locus YER002W, strain NOP16, hits give low values
[6] = locus YNL128W, strain TEP1, hits give low values
[7] = locus YNL153C, strain GIM3, hits give low values
[8] = locus YNL175C, strain NOP13, hits give low values
[9] = locus YNL197C, strain WHI3, hits give low values
[10] = locus YNL224C, strain SQS1, hits give low values
[11] = locus YOR083W, strain WHI5 (second series), hits give low values
[12] = locus YMR307W, strain GAS1, hits give low values
[13] = locus YDR150W, strain NUM1, hits give low values
[14] = locus YJR075W, strain HOC1, hits give low values

Measured: normalized growth

CCC(CO)NC(=O)C1C=C2c3cccc4[nH]cc(c34)CC2N(C)C1 (configuration not stated)
inactive: [1] 0.986 | [2] 0.999 | [3] 1 | [4] 0.991 | [5] 0.99 | locus YGR078C, strain PAC10, hits give low values 0.977 | [6] 0.997 | [7] 1.02 | [8] 0.996 | [9] 0.978 | [10] 0.995 | [11] 0.996

O=C1CCC(c2ccc(-n3ccnc3)cc2)=NN1
inactive: [1] 0.984 | [2] 0.943 | [3] 1 | [4] 1 | [5] 1.01 | locus YMR263W, strain SAP30, hits give low values 1 | [12] 1.05 | [8] 0.987 | [9] 0.979 | [10] 0.994 | [11] 0.994

N[C@@H](COP(=O)(O)O)C(=O)O
inactive: [2] 0.991 | [3] 0.989 | [13] 1.01 | [4] 1.01 | [5] 1 | [14] 0.984 | [8] 1.01 | [9] 0.984 | [10] 0.992 | locus YNL322C, strain KRE1, hits give low values 1.01 | [11] 1.01 | locus YPL055C, strain LGE1, hits give low values 1.01 | locus YPL241C, strain CIN2, hits give low values 0.997

COc1cc(=O)n(C)c2c(OCC(O)C(C)(C)O)cccc12 (configuration not stated)
inactive: [1] 1.03 | [2] 0.99 | [3] 1.01 | [4] 1.01 | [5] 0.999 | [14] 1.01 | [6] 0.99 | [8] 1 | [9] 1.02 | [10] 1.01 | [11] 1.02

Cc1[nH]ccc2c1[nH]c1cc(=O)ccc12
inactive: [1] 1.02 | locus YAL021C, strain ccr4, hits give low values 0.989 | locus YAL026C, strain drs2, hits give low values 1.01 | locus YAL030W, strain snc1, hits give low values 0.995 | locus YBL061C, strain skt5, hits give low values 0.993 | locus YBR009C, strain hhf1, hits give low values 1.01 | locus YBR021W, strain FUR4, hits give low values 1.03 | locus YBR023C, strain chs3, hits give low values 1 | locus YBR171W, strain sec66, hits give low values 0.999 | locus YBR229C, strain ROT2, hits give low values 1.01 | locus YBR231C, strain swc5, hits give low values 0.975 | locus YBR279W, strain paf1, hits give low values 1.01 | locus YCL011C, strain gbp2, hits give low values 1 | locus YCL016C, strain dcc1, hits give low values 1 | locus YCL029C, strain bik1, hits give low values 0.986 | locus YCL061C, strain MRC1, hits give low values 1 | locus YCL069W, strain vba3, hits give low values 0.995 | locus YCR088W, strain abp1, hits give low values 0.998 | locus YDL005C, strain med2, hits give low values 0.996 | locus YDL035C, strain GPR1, hits give low values 1.03 | locus YDL040C, strain nat1, hits give low values 0.993 | locus YDL074C, strain BRE1, hits give low values 1.04 | locus YDL101C, strain DUN1, hits give low values 1.01 | locus YDL185W, strain tfp1, hits give low values 0.996 | locus YDL192W, strain arf1, hits give low values 0.991 | locus YDR001C, strain nth1, hits give low values 1.01 | locus YDR069C, strain doa4, hits give low values 1.01 | locus YDR101C, strain arx1, hits give low values 0.985 | locus YDR137W, strain rgp1, hits give low values 1 | [13] 1 | locus YDR159W, strain sac3, hits give low values 0.978 | locus YDR162C, strain NBP2, hits give low values 1.03 | locus YDR195W, strain ref2 0.996 | locus YDR297W, strain sur2, hits give low values 1 | locus YDR318W, strain mcm21, hits give low values 0.993 | locus YDR334W, strain swr1, hits give low values 1 | locus YDR335W, strain msn5, hits give low values 0.995 | locus YDR388W, hits give low values 0.988 | locus YDR392W, strain spt3, hits give low values 0.96 | locus YDR502C, strain sam2, hits give low values 0.992 | locus YEL003W, strain gim4, hits give low values 0.997 | locus YEL037C, strain rad23, hits give low values 0.993 | locus YEL061C, strain CIN8 (second series), hits give low values 0.989 | locus YEL061C, strain CIN8, hits give low values 1.01 | locus YER015W, strain faa2, hits give low values 1 | locus YER016W, strain bim1, hits give low values 0.997 | locus YER110C, hits give low values 0.98 | locus YER111C, strain swi4, hits give low values 0.989 | locus YER155C, strain BEM2 (second series), hits give low values 0.973 | locus YER155C, strain BEM2, hits give low values 1.02 | locus YER167W, strain BCK2, hits give low values 1.03 | locus YFR010W, strain ubp6, hits give low values 0.995 | locus YGL078C, strain dbp3, hits give low values 0.992 | locus YGL086W, strain mad1, hits give low values 1.01 | locus YGL167C, strain pmr1, hits give low values 0.993 | locus YGL173C, strain kem1, hits give low values 1 | locus YGL227W, strain vid30, hits give low values 0.995 | locus YGL240W, strain doc1, hits give low values 0.995 | locus YGL248W, strain PDE1, hits give low values 1.02 | locus YGL253W, strain hxk2, hits give low values 1 | locus YGR135W, strain pre9, hits give low values 0.999 | locus YGR252W, strain gcn5, hits give low values 1.01 | locus YHR013C, strain ard1, hits give low values 1 | locus YHR027C, strain rpn1, hits give low values 1 | locus YHR030C, strain SLT2, hits give low values 1.01 and 0.992 | locus YHR079C, strain IRE1 (second series), hits give low values 0.991 | locus YHR079C, strain IRE1, hits give low values 0.989 | locus YHR094C, strain hxt1, hits give low values 0.986 | locus YHR129C, strain ARP1, hits give low values 1.03 | locus YHR142W, strain chs7, hits give low values 1 | locus YHR200W, strain rpn10, hits give low values 0.993 | locus YIL066C, strain RNR3, hits give low values 1.04 | locus YIL073C, strain SPO22, hits give low values 1.02 | locus YIL125W, strain kgd1, hits give low values 0.993 | locus YIR030C, strain dcg1, hits give low values 0.991 | locus YJL092W, strain hpr5, hits give low values 0.999 | locus YJL095W, strain BCK1 (second series), hits give low values 0.995 | locus YJL095W, strain BCK1, hits give low values 1.01 and 1.02 | locus YJL115W, strain asf1, hits give low values 0.994 | locus YJL129C, strain trk1, hits give low values 1 | locus YJL134W, strain LCB3, hits give low values 1 | locus YJL154C, strain vps35, hits give low values 0.997 | locus YJL164C, strain tpk1, hits give low values 0.996 | locus YJL166W, strain qcr8, hits give low values 0.995 | locus YJL168C, strain set2, hits give low values 0.986 | locus YJL187C, strain SWE1 (second series), hits give low values 1.02 | locus YJL187C, strain SWE1, hits give low values 0.996 | locus YJR043C, strain POL32, hits give low values 1.04 | locus YJR066W, strain TOR1, hits give low values 0.947 | [14] 1.02 | locus YKL009W, strain mrt4, hits give low values 0.995 | locus YKL068W, hits give low values 0.997 | locus YKL085W, strain MDH1 (second series), hits give low values 1.01 | locus YKL085W, strain MDH1, hits give low values 1.01 | locus YKL160W, strain elf1, hits give low values 1 | locus YKL190W, strain CNB1, hits give low values 0.987 | locus YKR001C, strain vps1, hits give low values 0.987 | locus YKR026C, strain gcn3, hits give low values 1 | locus YKR091W, strain srl3, hits give low values 0.992 | locus YLL001W, strain dnm1, hits give low values 0.994 | locus YLL026W, hits give low values 1 | locus YLL041C, strain sdh2, hits give low values 0.999 | locus YLR027C, strain aat2, hits give low values 0.998 | locus YLR039C, strain RIC1, hits give low values 1.06 | locus YLR058C, strain SHM2, hits give low values 1.01 | locus YLR102C, strain apc9, hits give low values 0.993 | locus YLR113W, strain HOG1, hits give low values 1.02 | locus YLR221C, strain rsa3, hits give low values 1.01 | locus YLR258W, strain gsy2, hits give low values 0.995 | locus YLR262C, strain YPT6 (second series), hits give low values 0.998 | locus YLR262C, strain YPT6, hits give low values 1.09 | locus YLR268W, strain sec22, hits give low values 0.984 | locus YLR320W, strain mms22, hits give low values 0.999 | locus YLR330W, strain CHS5, hits give low values 1 | locus YLR342W, strain FKS1 (second series), hits give low values 1.03 | locus YLR342W, strain FKS1, hits give low values 0.994 | locus YLR357W, strain rsc2, hits give low values 0.99 | locus YLR370C, strain arc18, hits give low values 1 | locus YLR371W, strain rom2, hits give low values 0.983 | locus YLR384C, strain iki3, hits give low values 0.999 | locus YLR418C, strain cdc73, hits give low values 0.997 | locus YML016C, strain PPZ1, hits give low values 1.01 | locus YML032C, strain rad52, hits give low values 0.999 | locus YML120C, strain ndi1, hits give low values 0.992 | locus YML124C, strain tub3, hits give low values 1 | locus YMR058W, strain fet3, hits give low values 1 | locus YMR078C, strain ctf18, hits give low values 0.985 | locus YMR125W, strain sto1, hits give low values 0.986 | locus YMR129W, hits give low values 0.995 | locus YMR205C, strain PFK2, hits give low values 0.983 | locus YMR223W, strain ubp8, hits give low values 1.01 | locus YMR231W, strain pep5, hits give low values 0.999 | [12] 1.09 | locus YNL067W, strain RPL9B, hits give low values 1 | locus YNL071W, strain lat1, hits give low values 1 | [6] 1.02 | [7] 1 | locus YNL183C, strain NPR1, hits give low values 0.97 | locus YNL209W, strain ssb2, hits give low values 1 | locus YNL233W, strain BNI4, hits give low values 1.01 | locus YNL248C, strain rpa49, hits give low values 0.995 | locus YNL250W, strain rad50, hits give low values 1.01 | locus YNL271C, strain bni1, hits give low values 0.988 | locus YNL298W, strain CLA4, hits give low values 1.02 | locus YNL307C, strain MCK1, hits give low values 0.988 | locus YNL322C, strain KRE1 (second series), hits give low values 0.997 | locus YNR049C, strain mso1, hits give low values 1 | locus YNR052C, strain pop2, hits give low values 1 | locus YOL012C, strain htz1 0.948 | locus YOL147C, strain pex11, hits give low values 0.986 | locus YOR001W, strain rrp6, hits give low values 0.999 | locus YOR061W, strain CKA2, hits give low values 1.01 | locus YOR069W, strain VPS5, hits give low values 1.01 | locus YOR070C, strain gyp1, hits give low values 0.998 | locus YOR080W, strain dia2, hits give low values 0.996 | locus YOR083W, strain WHI5, hits give low values 0.993 | locus YOR106W, strain vam3, hits give low values 1 | locus YOR136W, strain idh2, hits give low values 0.991 | locus YOR144C, strain elg1, hits give low values 0.983 | locus YOR184W, strain ser1, hits give low values 1 | locus YOR231W, strain MKK1, hits give low values 1.01 | locus YOR265W, strain rbl2, hits give low values 0.996 | locus YOR270C, strain vph1, hits give low values 1.01 | locus YOR290C, strain snf2, hits give low values 0.989 | locus YOR316C, strain cot1, hits give low values 0.991 | locus YPL051W, strain arl3, hits give low values 1 | locus YPL078C, strain atp4, hits give low values 1.01 | locus YPL106C, strain sse1, hits give low values 0.987 | locus YPL240C, strain hsp82, hits give low values 0.99 | locus YPL256C, strain CLN2, hits give low values 1.03 | locus YPR119W, strain clb2, hits give low values 0.987 | locus YPR141C, strain kar3, hits give low values 0.994 | locus YPR163C, strain tif3, hits give low values 0.986 | locus YPR167C, strain met16, hits give low values 0.996 | strain wtn01, hits give low values 0.984
